Screening data from PubChem BioAssay.
D1 antagonist: Antagonist of Human D 1 Dopamine Receptor: qHTS. activity change, negative = inhibition, % at 10 µM. D(1A) dopamine receptor (Homo sapiens), P21728. HEK293 TREx D1 cells, calcium flux, dopamine EC80; hits give low values. 3.2% of 360,000 active; in the data active = activity change below about -30%; note: % is set by controls: 0 for no effect and ±100 for the full control effect
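Antagonism measured as reduced calcium response to an EC80 dopamine addition following 180 s compound pre-read; cells were inducible HEK293 Trex D1 plated overnight at 30 C, read kinetically at 1 cycle/sec.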
BCR signal inh: qHTS Assay to Find Inhibitors of Chronic Active B-Cell Receptor Signaling; 0.05% of 340,000 active; Potency, µM (series often up to 46.1 µM), inactives show at the highest dose activity change, negative = inhibition, hits mostly inhibitors; ABC-DLBCL IkBa-CBG/CBR reporter, luminescence ratio, 4 h; active = well fitted inhibition curve with a large enough effect in the signal ratio, with a control signal flat, not every such curve was filed as active; inconclusive = small, poorly fitted or top-dose-only effect, or effect the other way, or a change in a side signal; the % refers to the signal ratio;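 note: potency is the fitted concentration of half-maximal effect; plate controls were basal doxycycline-induced cells for no effect and cells given 10 µM MG132 for full effect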
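Compounds up to 46 uM were incubated four hours with TMD8 cells whose green CBG68 luciferase is fused to IkappaBalpha; red CBR luminescence normalised the signal, and concentration-effect curves were fitted to fusion, red and ratio data.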
D1 ag: Allosteric Agonists of the Human D1 Dopamine Receptor: qHTS; HEK293 T-REx D1 cells, calcium flux, agonist mode; activation, % at 2 µM; 1% of 360,000 active; AID 504660, 2011; in the data active = activation above about 30%; note: 0% is about no effect
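Tetracycline-induced HEK293 TREx D1 cells, force-coupled to calcium signalling, were dye-loaded with a no-wash calcium kit. Compound was pin-added after a 10 s baseline. Fluorescence was read kinetically at 1 cycle/s for 180 s, with calcium rises flagged as agonism.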
DRD3 antagonist: qHTS of D3 Dopamine Receptor Antagonist: qHTS | D3R cells, DiscoveRx beta-arrestin luminescence, antagonist mode; hits give low values | max response, negative = inhibition, % | 2.5% of 360,000 active | AID 652054, 2013; in the data active = max response below about -50%; inconclusive = no clear call, values can overlap the other calls; note: % is set by controls: 0 for no effect and ±100 for the full control effect
Target sequence (P35462 whole entry, looked up): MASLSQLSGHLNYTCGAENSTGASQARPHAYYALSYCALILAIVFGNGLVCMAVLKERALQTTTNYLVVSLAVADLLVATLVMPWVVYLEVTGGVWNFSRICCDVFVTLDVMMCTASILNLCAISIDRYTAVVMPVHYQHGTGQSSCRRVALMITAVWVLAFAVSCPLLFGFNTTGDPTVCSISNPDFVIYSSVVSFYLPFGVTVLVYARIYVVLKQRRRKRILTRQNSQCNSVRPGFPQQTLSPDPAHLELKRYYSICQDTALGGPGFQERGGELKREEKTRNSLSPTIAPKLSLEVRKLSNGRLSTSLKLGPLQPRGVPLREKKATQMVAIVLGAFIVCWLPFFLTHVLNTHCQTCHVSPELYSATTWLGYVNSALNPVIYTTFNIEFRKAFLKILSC
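Cells expressing the human receptor were seeded at 1500 cells/well, incubated overnight at 37 degrees C in 5% CO2, then exposed to library compounds with dopamine controls for 90 minutes at 37 degrees C before luminescent detection.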
D3 ag: qHTS of D3 Dopamine Receptor Agonist: qHTS; D(3) dopamine receptor (Homo sapiens), P35462; D3R DiscoveRx beta-arrestin cells, luminescence, 90 min; max activation, %; 0.58% of 410,000 active; in the data active = max activation above about 30%; note: 0% is about no effect
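Agonist mode: compounds and dopamine controls were applied to plated cells for 90 min at 37 degrees C after an overnight attachment at 1500 cells/well. Luminescent read-out followed 30 - 60 minutes at room temperature with DiscoveRx detection reagent.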
D1 potentiator: Potentiators of Human D1 Dopamine Receptor: qHTS. D(1A) dopamine receptor (Homo sapiens), P21728. HEK293 TREx D1 cells, calcium flux, dopamine EC20 potentiation. potentiation, % at 10 µM. 0.036% of 360,000 active. AID 504651, 2011; in the data active = potentiation above about 30%; note: 0% is about no effect
Active calls of the source: *; ? = inconclusive; nt = no result shown. Sampled rows, rich in hits. Any-hit rate of the full collection: about 6%.

SMILES | D1 antagonist | BCR signal inh | D1 ag | DRD3 antagonist | D3 ag | D1 potentiator
Cc1cc2ccccc2n1CCNC(=O)c1ccc(S(=O)(=O)N2CCCCC2)cc1 | 28 | 11% | 61* | 8 | 2 | 3
Cc1ccccc1CS(=O)(=O)Cc1ccc(C(=O)NCc2ccc(F)cc2)o1 | 4 | -7% | 7 | nt | 4 | -2
Cc1cccc(C)c1OCc1cc(=O)n2c3c(sc2n1)CCCC3 | 0 | nt | 0 | nt | 3 | -2
O=C(NCc1ccccc1Cl)c1ccc2nc([C@H]3C[C@H](O)[C@@H](CO)O3)[nH]c2c1 | nt | nt | nt | 0 | -1 | nt
Cn1c2cc(Br)sc2c2cnn(Cc3ccccc3F)c(=O)c21 | 3 | nt | 0 | nt | nt | 8
CC(C)(C)c1cc(Cl)ccc1OCCOCCN1CCCC1 | -4 | ? | 22 | -30 | -29 | -4
O=C(Cn1[nH]c(=O)c2ccccc2c1=O)OCC(=O)c1ccccc1 | 5 | 1% | 3 | 3 | 10 | 4
O=C(COC(=O)C1CCC(N2C(=O)C3C4CCC(C4)C3C2=O)CC1)c1ccc(F)cc1 (configuration not stated) | -35* | 1% | 12 | 1 | 1 | -9
O=C(Cn1ncn2nc(-c3cccs3)cc2c1=O)NCc1ccccc1Cl | -12 | nt | 2 | nt | 1 | 1
Cn1nnc(NC(=S)NC(=O)c2cc(Cl)ccc2Cl)n1 | -12 | ? | 3 | -70* | -21 | -3
COc1ccc(C(=O)NCCS(=O)(=O)NC2CCCC2)cc1 | 4 | ? | 2 | -11 | -18 | 2
CCCCSc1nc(O)cc(=O)n1CC | -9 | 3% | 38* | -3 | -2 | -2
O=C(OCc1ccccc1)c1cccc(-c2nnc(-c3ccccc3)o2)c1 | 15 | 14% | 9 | 25 | 38* | 2
Fc1ccc(C2CCNCC2COc2ccc3c(c2)OCO3)cc1 (configuration not stated) | 7 | ? | 38* | -10 | 0 | -5
Cc1c(N=C2C=C(Br)C(=O)C(Br)=C2)c(=O)n(-c2ccccc2)n1C | -15 | 8% | 0 | 4 | 5 | -4
CC(=O)N1C[C@H]2CON(C)[C@H]2C[C@H]1c1ccc(-c2ccc(C#N)cc2)cc1 | nt | nt | nt | -3 | 3 | nt
Cc1c(OC(C)C(=O)NCc2ccccn2)ccc2c3c(c(=O)oc12)CCCC3 (configuration not stated) | -37* | -5% | 7 | 5 | 0 | -7
Cc1nn(-c2ccccc2)c2[nH]c(=O)c(CNc3ccc4c(c3)OCCO4)cc12 | 4 | -1% | 0 | -25 | 0 | 5
CN=c1scc(-c2ccco2)n1/N=C/c1ccc(O)c(O)c1 | 1 | ? | 7 | -10 | 51* | -11
O=C(c1cc(C2CC2)nc2ccc(Br)cc12)N1N=C(C(F)F)CC1(O)C(F)F (configuration not stated) | -12 | -1% | 8 | -62* | -1 | -9
COC(=O)C[C@H]1CC[C@H](NS(=O)(=O)c2cn(C)cn2)[C@@H](CO)O1 | nt | nt | nt | 1 | -5 | nt
COCCCNC(=O)C[C@@H]1C[C@@]2(C(=O)OC)CC(C)(C)CC=C2N(CCc2ccc(OC)c(OC)c2)C1=O | nt | nt | nt | -70* | -21 | nt
COc1ccc(C(=O)c2cc3c(cc2[N+](=O)[O-])OCCO3)cc1 | -32* | -24% | -1 | -15 | 1 | 1
Cc1cc(=O)n2[nH]c(-c3ccco3)nc2n1 | 13 | ? | 3 | -24 | -12 | -5
CC(C)C[C@@H]1NC(=O)[C@H](C(C)C)NC(=O)c2cc([N+](=O)[O-])cc(I)c2OCC[C@@H](C(N)=O)NC1=O | -4 | 6% | -3 | -53* | -20 | 2
SMILES | D1 antagonist | BCR signal inh | D1 ag | DRD3 antagonist | D3 ag | D1 potentiator
COc1cc2c(cc1OC(C)=O)C(=O)CCCC2 | nt | nt | nt | 0 | -8 | nt
COC(=O)c1nc(NC(=O)C(C)(C)C)n[nH]1 | -42* | 9% | 3 | 11 | -2 | -4
Cc1c(N=C2C=CC(=O)c3ccccc32)c(=O)n(-c2ccccc2)n1C | 3 | 14% | 0 | -55* | -11 | 0
Cc1nn(CCCC(=O)NCc2ccc(OC(C)C)cc2)c(=O)c2c1sc1ccccc12 | -8 | nt | 1 | nt | -7 | -1
CN1CCN(C2CN(Cc3ccc(F)cc3)S(=O)(=O)C2)CC1 (configuration not stated) | nt | nt | nt | 5 | 1 | nt
O=C(COc1ccc(S(=O)(=O)NC2CCCCC2)cc1)NC1CCCC1 | -43* | 0% | 4 | 8 | -2 | -2
c1ccc(OCCNc2ccn3nc(-c4ccc(OCCN5CCOCC5)cc4)cc3n2)cc1 | nt | nt | nt | 113 | 7 | nt
CC(=O)c1ccc(NC(=O)Cn2c(-n3nc(C)cc3C)nc(C)cc2=O)cc1 | nt | -1% | -3 | nt | 0 | -2
COc1ccccc1N1CCN(C(=O)CCc2c[nH]c3ccccc23)CC1 | -38* | 5% | 3 | -6 | -2 | 0
O=C1CS/C(=N\N=C\c2ccco2)N1c1ccccc1 | -13 | -3% | 1 | 2 | 0 | 12
CCc1cccc(CC)c1NC1=NS(=O)(=O)c2ccccc21 | -1 | nt | 1 | nt | -5 | -1
N#C/C(=C\c1ccc(O)c(O)c1)C(=O)NCCCc1ccccc1 | -14 | ? | 4 | -80* | -41 | 4
O=S(=O)(c1ccc2c(c1)OCCO2)N1CCN(S(=O)(=O)c2ccccc2Cl)CC1 | -12 | nt | 3 | nt | nt | -3
COc1cc(COCC(O)CN2CCc3ccccc3C2)cc(OC)c1OC (configuration not stated) | -6 | -2% | 1 | -85* | -10 | -3
COc1ccc(NC2=NCCCCC2)cc1 | 2 | -8% | 1 | 19 | -2 | 1
Cc1cc(C)cc(Nc2cc(C(=O)NCc3ccccc3)c3ccccc3n2)c1 | 14 | nt | 1 | nt | 11 | -2
CCN(CC)S(=O)(=O)c1cc(NC(=O)CSc2nc3c(cc2C#N)C(=O)CC(C)(C)C3)ccc1C | -6 | -3% | 2 | 12 | 34* | 4
O=C1C(Cc2ccccc2)Nc2ncnc(N3CCN(c4ccccc4)CC3)c2N1Cc1ccccc1 (configuration not stated) | 9 | 0% | 5 | -15 | -29 | 1
CN1CCN(C(c2ccccn2)c2cc(Cl)c3cccnc3c2O)CC1 (configuration not stated) | 3 | 7.1µM* | 5 | -126* | -18 | 6
CCC(=O)c1ccccc1OCCN1CCN(Cc2ccccc2)CC1 | -17 | -14% | 3 | -84* | -18 | 3
